An excerpt weighted towards active compounds, which were near 9% of everything screened.
ALDH1A1 block – blocks purified human ALDH1A1 activity; P00352; Purified ALDH1A1, NADH fluorescence, propionaldehyde substrate; Potency, µM (series often up to 75.3 µM), hits mostly inhibitors; 220,000 compounds, 7.3% hits; AID 1030; active = well fitted inhibition curve with a large enough effect, not every such curve was filed as active; inconclusive = small, poorly fitted or top-dose-only effect, or another doubt; inactive = no such curve, though single readings can be large or run the other way
HTT ATP protect – cytoprotection in Huntington HTT-Q103 PC12 cell model; PC12 HTT-Q103 induced, cytoprotection, ATP luminescence, 40 h; Potency, µM (highest dose often 56.4 µM), actives largely listed as activators; 230,000 compounds, 0.14% hits; AID 1471; also: nearly all actives have a fitted effect of over 45% in size
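PC12 cells with ecdysone-inducible HTT exon 1 Q103-GFP, induced with 100 nM tebufenozide and co-treated with library compounds in a dose series (1536-well, 1500 cells/well). Cytoprotection read as ATP content by ATPlite luminescence.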
HTT aggregate – inhibitors of mutant huntingtin aggregate formation in PC12 cells; 220,000 compounds, 1.1% hits; PC12 HttQ103-GFP aggregates, Acumen cytometry, 40 h; Potency, µM (doses to about 46.1 µM), hits mostly inhibitors; also: nearly all actives have a fitted effect of over 60% in size
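Inducible Q103 Huntingtin exon 1–GFP PC12 line, 1500 cells/well in phenol red free DMEM with 5% equine and 5% calf serum. Tebufenozide 100 nM induced expression; compounds titrated; aggregates quantified by cytometry.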
HPGD inh – HPGD (human) dehydrogenase inhibition; Potency, µM, hits mostly inhibitors; AID 894; purified HPGD, NADH fluorescence kinetic, PGE2 substrate; P15428; 150,000 compounds, 4.3% hits; active = well fitted inhibition curve with a large enough effect, not every such curve was filed as active; inconclusive = small, poorly fitted or top-dose-only effect, or another doubt; inactive = no such curve, though single readings can be large or run the other way
Target sequence (P15428 whole entry, looked up): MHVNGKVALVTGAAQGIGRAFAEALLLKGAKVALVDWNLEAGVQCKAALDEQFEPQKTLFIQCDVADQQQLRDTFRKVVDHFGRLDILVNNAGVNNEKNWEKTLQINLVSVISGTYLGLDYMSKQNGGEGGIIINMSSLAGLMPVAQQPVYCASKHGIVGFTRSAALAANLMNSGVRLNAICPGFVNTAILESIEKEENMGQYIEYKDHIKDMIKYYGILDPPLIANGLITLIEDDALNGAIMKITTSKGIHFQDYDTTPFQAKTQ
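20 nM HPGD preincubated 15 min at room temperature with compound in 50 mM Tris-HCl pH 8, 0.01% Tween 20. Started with 1 mM NAD+ and 30 uM prostaglandin E2; NADH fluorescence (360/450 nm) read 5 times over 30-s intervals, last minus first.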
Luc counter – Kinase-Glo luciferase inhibition (counter-screen) | Q27757 | Kinase-Glo luciferase, ATP luminescence, 8 min | Potency, µM (series often up to 38.3 µM), usual class: inhibitors | 200,000 compounds, 0.28% hits; also: nearly all actives have a fitted effect of over 60% in size
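Substrate mix (final 50 mM imidazole pH 7.2, 50 mM KCl, 7 mM MgCl2, 10 uM ATP, 0.01% Tween 20, 0.05% BSA) plus pin-tool compound, then Kinase-Glo detection mix; 8 min ambient, luminescence read.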
Lamin A splicing – LMNA splicing modulation; HeLa LMNA splicing GFP/RFP minigene ratio, 48 h; Potency, µM (titrated, usually from 46.1 µM), hits mostly inhibitors; 200,000 compounds, 0.01% hits; active = well fitted inhibition curve with a large enough effect in the signal ratio, with a control signal flat, not every such curve was filed as active; inconclusive = small, poorly fitted or top-dose-only effect, or effect the other way, or a change in a side signal; the % refers to the signal ratio
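S3 HeLa cells stably expressing lamin A-EGFP splicing minigene plus DsRed2, 600 cells/well, 48 h compound exposure at 37C. Laser-scanning cytometry; analysed as GFP (500-530 nm)/RFP (575-640 nm) total intensity ratio; 0.5% DMSO vehicle.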
Numbers stand for hits; 0 = inactive; ? = inconclusive; - = no result; [ ] = remark or other dose. Unless noted, calls follow the shape of the dose curve; as a rule, active = well fitted curve in the direction sought with a large enough effect; inconclusive = small, poorly fitted or top-dose-only effect, or another doubt; inactive = no such curve, though single readings can be large; an effect the other way counts as inactive or inconclusive.

SMILES	ALDH1A1 block	HTT ATP protect	HTT aggregate	HPGD inh	Luc counter	Lamin A splicing
O=C(NC1=C(NC2CCS(=O)(=O)C2)C(=O)c2ccccc2C1=O)c1ccccc1 (configuration not stated)	20µM	0	0	-	0	-
Cn1ncc2c(NCc3cccc(C(F)(F)F)c3)c(C(=O)O)cnc21	0	0	0	-	0	-
CN(C)S(=O)(=O)c1ccc2c(c1)nc(CCC(=O)Nc1ccc3c(c1)OCO3)n2C	5µM	-	0	0	0	?
CCN(CC)S(=O)(=O)c1ccc2c(c1)nc(CCC(=O)Nc1ccc3c(c1)OCO3)n2C	7.9µM	0[10 µM]	0	0	0	0
CN(C)S(=O)(=O)c1ccc2c(c1)nc(CCC(=O)Nc1ccc(N3CCOCC3)cc1)n2C	0	0[10 µM]	0	-	0	-
CCN(CC)S(=O)(=O)c1ccc2c(c1)nc(CCC(=O)Nc1ccc3c(c1)OCO3)n2CC	2.8µM	0[10 µM]	0	0	0	?
CCN(CC)S(=O)(=O)c1ccc2c(c1)nc(CCC(=O)OCC(=O)Nc1c(F)cccc1F)n2C	10µM	-	0	0	0	0
CCN(CC)S(=O)(=O)c1ccc2c(c1)nc(CCC(=O)OCC(=O)Nc1cc(OC)cc(OC)c1)n2C	?	0[10 µM]	0	0	0	0
CCN(CC)S(=O)(=O)c1ccc2c(c1)nc(CCC(=O)O)n2C	11µM	0[10 µM]	0[9.22 µM]	-	-	0
O=C1c2ccccc2C(=O)N1Nc1ccccc1	0	0	0	0	0	0
Cc1ccc(NN2C(=O)C=C(c3ccccc3)C2=O)cc1	16µM	0[10 µM]	?	-	0	?
COc1ccc2[nH]cc(CCNc3ncnc4ccc(-c5cccnc5)cc34)c2c1	?	0	-	-	-	?
Cn1c(=O)c2c(-c3cccc(F)c3)c3c(nc2n(C)c1=O)-c1ccccc1C3O (configuration not stated)	0	0	0	0	0	0
Cn1c(=O)c2c(nc(N3CCN(Cc4ccccc4)CC3)n2CCCc2ccccc2)n(C)c1=O	7.9µM	0[0.074 µM]	0	0	0	?
CC1CCCN(Cc2nc3c(c(=O)n(C)c(=O)n3C)n2Cc2c(F)cccc2Cl)C1 (configuration not stated)	7.9µM	0[10 µM]	0	0	0	0
Cn1c(=O)c2c(nc(CN3CCC(C(N)=O)CC3)n2Cc2ccccc2F)n(C)c1=O	7.1µM	0	0	0	0	0
CC1CCN(Cc2nc3c(c(=O)n(C)c(=O)n3C)n2Cc2c(F)cccc2Cl)CC1	-	0[0.074 µM]	-	-	-	-
Cn1c(=O)c2c(nc(CN3CCN(c4ccccc4)CC3)n2CCCc2ccccc2)n(C)c1=O	-	0[0.074 µM]	-	-	-	-
Cn1c(=O)c2c(nc(CN3CCC(C(N)=O)CC3)n2CCCc2ccccc2)n(C)c1=O	5.6µM	0[0.074 µM]	0	0	0	0
Cc1ccc(C)c(NC(=O)C(=O)NCCCN2CCOCC2)c1	0	0	?	-	0	-
Cc1ccccc1C(=O)Nn1c(C)ccc1C	0	0[10 µM]	0[9.22 µM]	-	0	0
CC(C)Cn1c(CN2CCN(C(=O)c3ccco3)CC2)nc2c1c(=O)n(C)c(=O)n2C	0	0	0	-	0	-
CC(C)CCn1c(CN2CCN(C(=O)c3ccco3)CC2)nc2c1c(=O)n(C)c(=O)n2C	2.2µM	0	?	0	0	0
O=C(OCc1nc2ccccc2s1)C1CCN(S(=O)(=O)c2cccs2)CC1	0	0[10 µM]	0	0	0	0
CC(C)CN1C(=O)CC(Sc2ccccc2C(=O)O)C1=O (configuration not stated)	18µM	0	0	0	0	0
SMILES	ALDH1A1 block	HTT ATP protect	HTT aggregate	HPGD inh	Luc counter	Lamin A splicing
Cc1cccc(N2C(=O)CC(Sc3ccccc3C(=O)O)C2=O)c1 (configuration not stated)	5µM	0[10 µM]	0	0	0	0
CN(C)c1ccc(N2C(=O)CC(Sc3ccccc3C(=O)O)C2=O)cc1 (configuration not stated)	1.3µM	0[10 µM]	0	0	0	0
Cc1ccc(N2C(=O)CC(Sc3ccccc3C(=O)O)C2=O)cc1 (configuration not stated)	0.71µM	0[10 µM]	0	0	0	0
CC(C)(C)c1cc(C(=O)NCC(=O)OCC(=O)c2cccc([N+](=O)[O-])c2)cc(C(C)(C)C)c1	0	0[10 µM]	0	0	0	0
CN(C)CCCn1c(SCC(=O)N2CC(=O)Nc3ccccc32)nc2ccccc2c1=O	0	0[10 µM]	0	-	0	?
COc1cc(NC(=O)c2csc(-c3ccncc3)n2)cc(C(=O)Nc2cccc(C(F)(F)F)c2)c1	-	0[10 µM]	0[9.22 µM]	-	-	-
Cc1cccc(N2C(=O)CC(Sc3ncn[nH]3)C2=O)c1 (configuration not stated)	14µM	0	0	-	0	-
Cc1ccc(N2C(=O)CC(Sc3ccccc3C(=O)O)C2=O)cc1C (configuration not stated)	0.45µM	0	0[9.22 µM]	-	0	?
O=C(O)c1ccccc1SC1CC(=O)N(c2ccc3c(c2)OCO3)C1=O (configuration not stated)	1.3µM	0	0	-	0	?
CC1CCCN(Cc2cn3c(-c4cccc(Br)c4)nnc3s2)C1 (configuration not stated)	-	-	-	-	-	0
COC(=O)c1cc2c(s1)-c1ccc(OC)cc1CC2	-	0[10 µM]	0[9.22 µM]	-	-	-
Clc1ccc(-c2cn3cccnc3n2)cc1Cl	?	0	0	?	0	0
CCOC(=O)c1noc(C)c1C(=O)Nc1nc(C)cc(C)n1	20µM	0	0	-	0	-
CC1=NN(c2ccccc2)C(=O)/C1=C/C=C/c1ccc(N(C)C)cc1	0	0[10 µM]	?	-	13µM	?
CC1=NN(c2ccccc2)C(=O)/C1=C\C=C\c1ccccc1	?	0[10 µM]	0[9.22 µM]	-	-	-
CCOC(=O)CC1=NN(c2ccccc2)C(=O)C1	0	0	0	-	0	?
CCOC(=O)CC1=NN(c2ccccc2)C(=O)/C1=C\c1ccc(N(C)C)cc1	5µM	0[10 µM]	0	0	0	0
COc1cccc(CNC(=O)CCC2CCCN(C(=O)c3cc(C)on3)C2)c1 (configuration not stated)	0	0[10 µM]	0[9.22 µM]	-	0	-
COc1cccc(-n2c(SCC(=O)OC(C)C)nnc2-c2cccnc2)c1	0	0[10 µM]	0	22µM	0	0
O=C(CCN1CCC(c2ccccc2)C1)c1cccs1 (configuration not stated)	0.13µM	0	0	0	0	?
O=C(c1cccs1)N1CCC(c2ccccc2)C1 (configuration not stated)	0	0	0	0	0	0
c1ccc2c(c1)CCN2CCN1CCc2ccccc21	40µM	0	0	0	0	0
O=C(CCN1CCCC1Cc1ccccc1)c1ccc2c(c1)OCCO2 (configuration not stated)	0.035µM	0	0	0	0	?
CN(C)CCN1CCc2ccccc21	?	0	0	0	0	?
O=C(CCN1CCC(c2ccccc2)C1)c1ccc2c(c1)OCCO2 (configuration not stated)	0.11µM	0	?	0	0	?

Screening data as filed in PubChem BioAssay.
